Experimental data: ChEMBL document CHEMBL1157539, “Thousands of chemical starting points for antimalarial lead identification” (Nature, 2010)

Tests used:
Assay type in all cases: functional
Plasmodium falciparum [1] = assay: GSK_TCMDC: Inhibition of Plasmodium falciparum 3D7 in whole red blood cells, using parasite LDH activity as an index of growth. Test compounds present at 2uM
Plasmodium falciparum [2] = assay: GSK_TCMDC: Inhibition of Plasmodium falciparum Dd2 in whole red blood cells, using parasite LDH activity as an index of growth. Test compounds present at 2uM
HepG2 = assay: GSK_TCMDC: Percent inhibition of human HepG2 cell line. Test compounds present at 10uM.

Row | SMILES | Inhibition (Plasmodium falciparum [1]) [%] | Inhibition (Plasmodium falciparum [2]) [%] | Inhibition (HepG2) [%]
1 | O=C(Nc1ccccc1O)c1ccc(S(=O)(=O)c2ccc(Cl)cc2)cc1 | 90 | 85 | 18
2 | Cc1ccc(CN2CCC(C(=O)Nc3ccc(-c4cc5ccccc5[nH]4)cc3)CC2)o1 | 92 | 40 | 19
3 | Cc1nc(C)c(CC(=O)Nc2ccc(-c3cccc(-c4nc5cc(C(F)(F)F)ccc5[nH]4)c3)cc2)s1 | 86 | 4 | 67
4 | COc1ccc(CCNc2ccnc3cc(Cl)ccc23)cc1OC.Cl | 100 | 92 | 4
5 | CC1CN(S(=O)(=O)c2ccc(NC(=O)c3cc(-c4ccccc4O)n[nH]3)cc2)CC(C)O1 (stereo not drawn) | 97 | 93 | 21
6 | Cc1cccc2nc(-c3ccc(-c4cccc(NC(=O)c5cccc(C(N)=O)c5)c4)cc3)[nH]c12 | 84 | 87 | 14
7 | O=C(Nc1ccc2c(c1)CCC2)c1ccc(N2CCN(c3ccncc3)CC2)cn1.O=C(O)C(F)(F)F | 99 | 58 | 56
8 | Nc1cccc(CNCc2ccc(-c3cccc(-c4nc5cc(C(F)(F)F)ccc5[nH]4)c3)cc2)c1.O=C(O)C(F)(F)F | 100 | 100 | 60
9 | O=C(Cc1cccc(Cl)c1)Nc1cccc(-c2c[nH]c3nc(Nc4ccccc4)ncc23)c1.O=C(O)C(F)(F)F | 99 | 70 | 5
10 | Br.CCOCc1cn(CC(=O)c2ccc(-c3ccccc3)cc2)c(C)nc1=N | 93 | 72 | 13
11 | Oc1ccc(-c2nc(-c3ccc4oc5ccc(-c6[nH]c(-c7ccc(O)cc7)nc6-c6ccccc6)cc5c4c3)c(-c3ccccc3)[nH]2)cc1 | 84 | 71 | 0
12 | Cc1[nH]c(C)c(-c2ccc(OCc3ccc(F)cc3)cc2)c(=O)c1Cl | 95 | 96 | 0
13 | O=C(Cn1c(CCc2cccc(F)c2F)nc(=O)c2ccccc21)N(CCN1CCCC1)Cc1ccc(-c2ccc(C(F)(F)F)cc2)cc1.O=C(O)C(O)C(O)C(=O)O | 100 | 37 | 63
14 | COc1ccc2c(NN=Cc3cccc(Cl)c3)ccnc2c1 | 100 | 94 | 32
15 | Cc1cccc2nc(-c3cccc(-c4ccc(NC(=O)Cc5ccc[n+]([O-])c5)cc4)c3)[nH]c12 | 99 | 87 | 11
16 | CC(C)CCn1c(Sc2ccc([N+](=O)[O-])cc2C(F)(F)F)nnc1-c1ccccc1Cl | 99 | 43 | 0
17 | CCN(CCCN1CCCCC1)c1cc(C)nc(Nc2ccc(F)c(C(F)(F)F)c2)n1.O=C(O)C(F)(F)F | 100 | 93 | 32
18 | Cc1cc(O)c(-c2ccc(Sc3ccc(Cl)cc3)cc2)c(C)n1 | 92 | 84 | 0
19 | CCN(CC)S(=O)(=O)c1ccc(C(=O)Oc2ccccc2N(Cc2ccc(OC)cc2)C2=NS(=O)(=O)c3ccccc32)cc1 | 98 | 63 | 0
20 | COc1cc2c(C3CCN(CC4CCN(C(=O)/C=C/c5ccc(Cl)c(Cl)c5)CC4)CC3)c[nH]c2cn1 | 100 | 88 | 27
21 | CCOC(=O)c1ccc(NC(=O)Nc2ccc(-c3cccc(-c4nc5ccccc5[nH]4)c3)cc2)cc1 | 100 | 99 | 94
22 | CS(=O)(=O)CCNCc1cccc(-c2cc3c(Nc4ccc(OCc5ccccc5)cc4)ncnc3cn2)c1.Cl | 100 | 26 | 3
23 | O=C(NCCCCN1CCC(c2ccc3c(c2OCCCO)CCCC3)CC1)c1ccc(-c2ccc(C(F)(F)F)cc2)cc1 | 83 | 53 | 98
24 | O=C(c1csc(-c2cccnc2)n1)N1CCc2cc3nccc(N4CCN5CCC[C@H]5C4)c3cc21 | 97 | 78 | 0
25 | c1cc2[nH]c(CCCc3nc4cc(C5=N[C@H]6CCCC[C@H]6N5)ccc4[nH]3)nc2cc1C1=N[C@@H]2CCCC[C@@H]2N1 | 85 | 84 | 10
26 | Cl.NC(=O)c1ccccc1Nc1nc(Nc2cccc(N3CCN(CCO)CC3)c2)ncc1Cl | 95 | 98 | 93
